# Laboratory results as given in PubChem BioAssay (Tox21).
# Unmarked numbers belong to inactive results. Records with an inconclusive call do not appear. A call without a number means that no potency is given here. Calls of active or inactive are those of the source. Unless noted, calls come from the whole dose curve; as a rule, active = well fitted curve in the direction sought with a large enough effect in the repeat runs; inconclusive = weak or mixed curves; inactive = no such curve, though single readings can be large; an effect the other way counts as inactive or inconclusive.
# Legend:
# [1] = qHTS assay to identify small molecule agonists of the hypoxia (HIF-1) signaling pathway - cell viability counter screen (AID 1224844; calls by dose curve; note: nearly all actives have a fitted effect of over 50% in size)
# Outline: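 Same wells as the HIF-1 reporter screen; ME-180 cells carrying HRE-bla, 17 hr treatment at 37C; CellTiter-Glo luminescence read after 30 min at room temperature.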
# [2] = qHTS assay to identify small molecule agonists of H2AX (AID 1224845; active = well fitted activation curve with a large enough effect in the signal ratio in the repeat runs, not every such curve was filed as active; the % refers to the signal ratio; note: potency is the fitted concentration of half-maximal effect)
# Outline: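 Wild-type CHO-K1 cells plated overnight, then exposed 3 hr at 37C to compounds at 15 concentrations (0.76% DMSO). Lysed, then HTRF anti-pH2AX(S139)-cryptate/anti-H2AX-d2 detection after 24 hr at room temperature; emissions 665 and 620 nm.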
# [3] = qHTS assay to identify small molecule agonists of the hypoxia (HIF-1) signaling pathway (AID 1224846; active = well fitted activation curve with a large enough effect in the signal ratio in the repeat runs, not every such curve was filed as active; the % refers to the signal ratio)
# Outline: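 In ME-180 cells bearing an HRE-bla construct, 17 h treatment with DMSO-dissolved compounds at 37C was followed by CCF4-AM loading to quantify reporter induction.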
# [4] = qHTS assay to identify small molecule agonists of H2AX - cell viability counter screen (AID 1224847; calls by dose curve; note: top concentration of the series differs between compounds; nearly all actives have a fitted effect of over 30% in size)
# Outline: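 Read-out: CellTiter-Glo luminescence, 30 min RT. Cells: wild-type CHO-K1, 1000/well, 10% FBS, plated overnight at 37C. Treatment: 15 concentrations, 3 hr, 37C, 0.76% DMSO.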
# [5] = qHTS assay to identify small molecule antagonists of the estrogen related receptor (ERR) signaling pathway from Tox21 library (AID 1224848); note: nearly all actives have a fitted effect of over 50% in size
# Outline: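 First, 2,000 ERR cells per well were plated and held 6 h at 37 C/5% CO2. Next, compounds in DMSO were pinned in and left 18 h at 37 C. Finally, ONE-Glo was added and luminescence read after 30 min at room temperature.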
# [6] = qHTS assay to identify small molecule agonists of the estrogen related receptor (ERR) signaling pathway from Tox21 library (AID 1224849; calls by dose curve; note: nearly all actives have a fitted effect of over 15% in size)
# Outline: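 Reporter cells (ERR, NTP source) treated with Tox21 10K compounds 18 h, 37 C. Readout: ONE-Glo luminescence, 30 min RT.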
# [7] = qHTS RealTime-Glo MT Cell Viability Assay in HepG2 cells - 24 hour (AID 1224867); note: nearly all actives have a fitted effect of over 50% in size
# Outline: (§1)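 Luminescence read-out: viable HepG2 cells reduce a prosubstrate to a NanoLuc substrate, giving a signal proportional to live cell number. Reads taken at 0, 8, 16, 24, 32 and 40 h of compound exposure at 37 C.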
# [8] = qHTS RealTime-Glo MT Cell Viability Assay in HEK293 cells - 32 hour (AID 1224868); note: top concentration of the series differs between compounds; nearly all actives have a fitted effect of over 50% in size
# Outline: (§2)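 Nonlytic real-time viability readout: viable cells convert prosubstrate to NanoLuc substrate, giving luminescence proportional to live cell number. HEK293, 600 cells/well, compound added after 5 h, continuous culture at 37 C.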
# [9] = A CellTox Green Cytotoxicity Assay to monitor cytotoxicity in HEK293 cells - 0 hour (AID 1224869); note: nearly all actives have a fitted effect of over 50% in size
# Outline: (§3)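 Homogeneous no-lysis format: HEK293 cell suspension mixed with CellTox Green reagent, seeded, incubated 5 h at 37 C/5% CO2, then dosed by pintool with compound in DMSO.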
# [10] = qHTS RealTime-Glo MT Cell Viability Assay in HepG2 cells - 40 hour (AID 1224870); note: nearly all actives have a fitted effect of over 50% in size
# Outline: (§4)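 HepG2 cells mixed with RealTime-Glo MT reagents (NanoLuc plus cell-permeant prosubstrate) were seeded at 600 cells/well, incubated 5 h at 37 C/5% CO2, then pinned with compounds in DMSO; nonlytic luminescence tracked viability during 40 h treatment.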
# [11] = A CellTox Green Cytotoxicity Assay to monitor cytotoxicity in HEK293 cells - 40 hour (AID 1224871); note: nearly all actives have a fitted effect of over 45% in size; note: potency is the fitted concentration of half-maximal effect
# Outline: as §3
# [12] = qHTS RealTime-Glo MT Cell Viability Assay in HEK293 cells - 16 hour (AID 1224872)
# Outline: as §2
# [13] = qHTS RealTime-Glo MT Cell Viability Assay in HepG2 cells - 8 hour (AID 1224873); note: nearly all actives have a fitted effect of over 55% in size
# Outline: as §4
# [14] = qHTS RealTime-Glo MT Cell Viability Assay in HEK293 cells - 40 hour (AID 1224874); conditions: RealTime-Glo luminescence; max response: stronger effect = lower value; note: nearly all actives have a fitted effect of over 50% in size
# Outline: (§5)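 Measured as luminescence from the same continuously cultured HEK293 wells at successive time points (0, 8, 16, 24, 32, 40 h) after compound addition. Reagent present from seeding; dosing at 5 h; incubation 37 C.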
# [15] = A CellTox Green Cytotoxicity Assay to monitor cytotoxicity in HEK293 cells - 24 hour (AID 1224875); note: series mostly up to about 77 µM; nearly all actives have a fitted effect of over 45% in size
# Outline: as §3
# [16] = A CellTox Green Cytotoxicity Assay to monitor cytotoxicity in HepG2 cells - 16 hour (AID 1224876); note: nearly all actives have a fitted effect of over 45% in size
# Outline: (§6)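 Fluorescent DNA-binding dye, 600 HepG2 cells/well, 5 h preincubation then compound in DMSO; same plates read at 0–40 h, 37 C.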
# [17] = qHTS RealTime-Glo MT Cell Viability Assay in HepG2 cells - 32 hour (AID 1224877); note: nearly all actives have a fitted effect of over 55% in size
# Outline: as §1
# [18] = A CellTox Green Cytotoxicity Assay to monitor cytotoxicity in HepG2 cells - 24 hour (AID 1224878); note: nearly all actives have a fitted effect of over 45% in size
# Outline: as §6
# [19] = qHTS RealTime-Glo MT Cell Viability Assay in HEK293 cells - 0 hour (AID 1224880)
# Outline: as §5
# [20] = A CellTox Green Cytotoxicity Assay to monitor cytotoxicity in HepG2 cells - 40 hour (AID 1224879); note: nearly all actives have a fitted effect of over 40% in size
# Outline: as §6
SMILES,Potency [1],Potency [2],outcome [3],outcome [4],Potency [5],outcome [6],outcome [7],Potency [8],outcome [9],Potency [10],Potency [11],Potency [12],outcome [13],max response [14],outcome [15],outcome [16],Potency [17],outcome [18],Potency [19],Potency [20]
Clc1cc(Cl)cc(Cl)c1,inactive,inactive,inactive,inactive,inactive,inactive,inactive,inactive,inactive,inactive,inactive,inactive,inactive,12.7%,inactive,inactive,inactive,inactive,inactive,–
CCN1C=CN(C)C1C (stereo not drawn),inactive,inactive,inactive,inactive,inactive,inactive,inactive,inactive,inactive,–,inactive,–,inactive,0.14%,inactive,–,inactive,inactive,inactive,inactive
O=C(O)CC(C(=O)O)S(=O)(=O)O (stereo not drawn),inactive,inactive,inactive,inactive,inactive,inactive,inactive,inactive,inactive,inactive,inactive,inactive,–,5.69%,inactive,inactive,–,inactive,inactive,inactive
COCCOC[C@H](CC1(C(=O)NC2CCC(C(=O)O)CC2)CCCC1)C(=O)Oc1ccc2c(c1)CCC2 (stereo partly drawn),inactive,inactive,inactive,inactive,inactive,inactive,inactive,inactive,inactive,–,inactive,inactive,–,5.36%,inactive,inactive,inactive,inactive,inactive,–
C=C(C)C(=O)OCC(O)CO (stereo not drawn),inactive,inactive,inactive,inactive,inactive,inactive,inactive,inactive,inactive,inactive,inactive,inactive,inactive,2.31%,inactive,inactive,inactive,inactive,inactive,inactive
CCCCCCC1CCC(=O)O1 (stereo not drawn),inactive,inactive,inactive,inactive,inactive,inactive,inactive,inactive,inactive,–,inactive,inactive,inactive,4.76%,inactive,inactive,–,inactive,–,inactive
Nc1ccn([C@@H]2O[C@H](CO)[C@@H](O)[C@@H]2O)c(=O)n1,inactive,20.1 µM (active),inactive,inactive,inactive,inactive,inactive,inactive,inactive,inactive,inactive,inactive,inactive,6.05%,inactive,inactive,inactive,inactive,inactive,inactive
CCCCCC(=O)OCCc1ccccc1,inactive,inactive,inactive,inactive,inactive,inactive,inactive,inactive,inactive,inactive,inactive,inactive,inactive,5.56%,inactive,inactive,–,inactive,inactive,–
O=S(=O)(O)c1cccc2ccccc12,inactive,inactive,inactive,inactive,inactive,inactive,inactive,inactive,inactive,inactive,inactive,inactive,inactive,14.6%,inactive,inactive,inactive,inactive,inactive,inactive
O=S(=O)(O)c1cccc2c(S(=O)(=O)O)cccc12,inactive,inactive,inactive,inactive,inactive,inactive,inactive,–,inactive,inactive,inactive,–,–,–,–,–,–,inactive,–,inactive
CCCC(C)C(=O)OCC (stereo not drawn),inactive,inactive,inactive,inactive,inactive,inactive,–,inactive,inactive,inactive,inactive,inactive,inactive,-2.71%,inactive,inactive,inactive,inactive,–,inactive
c1ccc2sc(SN3CCOCC3)nc2c1,inactive,inactive,inactive,inactive,inactive,inactive,inactive,inactive,inactive,inactive,inactive,inactive,inactive,4.29%,inactive,inactive,inactive,inactive,inactive,inactive
CC1(C)OC[C@@H](COC(=O)CCc2ccc(OC[C@@H](O)CNCCNC(=O)N3CCOCC3)cc2)O1,inactive,inactive,inactive,inactive,inactive,inactive,inactive,inactive,inactive,inactive,inactive,inactive,–,4.31%,inactive,inactive,inactive,inactive,inactive,inactive
Cc1ccc(C(=O)Nc2ccc(S(=O)(=O)O)c3cc(S(=O)(=O)O)cc(S(=O)(=O)O)c23)cc1NC(=O)c1cccc(NC(=O)Nc2cccc(C(=O)Nc3cc(C(=O)Nc4ccc(S(=O)(=O)O)c5cc(S(=O)(=O)O)cc(S(=O)(=O)O)c45)ccc3C)c2)c1,inactive,inactive,inactive,inactive,inactive,inactive,inactive,inactive,–,inactive,inactive,inactive,–,4.78%,inactive,inactive,inactive,inactive,inactive,–
CCOC(=O)c1ccccc1,inactive,inactive,inactive,inactive,inactive,inactive,inactive,inactive,inactive,inactive,inactive,inactive,inactive,-0.292%,inactive,inactive,inactive,inactive,–,inactive
Cc1cccc(C)c1NC(=O)CC12CCCN1CCC2,inactive,inactive,inactive,inactive,inactive,inactive,inactive,inactive,inactive,inactive,inactive,inactive,inactive,5.91%,inactive,–,–,–,inactive,–

SMILES,Potency [1],Potency [2],outcome [3],outcome [4],Potency [5],outcome [6],outcome [7],Potency [8],outcome [9],Potency [10],Potency [11],Potency [12],outcome [13],max response [14],outcome [15],outcome [16],Potency [17],outcome [18],Potency [19],Potency [20]
CCOC(=O)COC(=O)c1ccccc1C(=O)OCC,inactive,inactive,inactive,inactive,inactive,inactive,inactive,inactive,inactive,inactive,inactive,inactive,inactive,11%,inactive,–,inactive,inactive,inactive,–
CC(C)c1ccc2ncccc2c1,inactive,inactive,inactive,inactive,inactive,inactive,inactive,inactive,inactive,inactive,inactive,inactive,inactive,-0.522%,inactive,inactive,inactive,inactive,inactive,–
CC(C)(N)C#N,inactive,inactive,inactive,inactive,inactive,inactive,inactive,inactive,inactive,inactive,inactive,inactive,inactive,-0.492%,inactive,inactive,–,inactive,inactive,inactive
COc1cc(C)nc(-n2nc(C)cc2OC)n1,inactive,inactive,inactive,inactive,inactive,inactive,–,inactive,inactive,inactive,inactive,inactive,inactive,-0.0998%,inactive,inactive,inactive,inactive,–,inactive
O=CN(CCO)CCO,inactive,inactive,inactive,inactive,inactive,inactive,inactive,inactive,inactive,inactive,inactive,inactive,inactive,-0.597%,inactive,inactive,inactive,inactive,inactive,–
FB(F)F,inactive,inactive,inactive,inactive,inactive,inactive,inactive,inactive,inactive,inactive,inactive,–,inactive,-1.41%,inactive,inactive,–,inactive,–,inactive
CCOC(=O)OC(C)OC1=C(C(=O)Nc2ccccn2)N(C)S(=O)(=O)c2ccccc21 (stereo not drawn),inactive,inactive,inactive,inactive,inactive,inactive,inactive,inactive,inactive,inactive,inactive,inactive,inactive,1.81%,inactive,–,inactive,inactive,inactive,–
c1ccc(CCc2ccccc2)cc1,inactive,inactive,inactive,inactive,inactive,inactive,inactive,inactive,inactive,–,38.9 µM (active),–,inactive,-4.4%,–,–,inactive,–,inactive,–
CC(COc1ccccc1)NN (stereo not drawn),inactive,inactive,inactive,inactive,inactive,inactive,inactive,inactive,inactive,inactive,inactive,inactive,–,2.34%,inactive,–,–,inactive,inactive,inactive
CCCCCCC#CC(=O)OC,inactive,inactive,inactive,inactive,inactive,inactive,inactive,inactive,inactive,inactive,inactive,inactive,inactive,11.4%,inactive,inactive,–,inactive,inactive,inactive
CCCCOCCOC(=O)CCCCCCCCC(=O)OCCOCCCC,inactive,inactive,inactive,inactive,inactive,inactive,inactive,inactive,inactive,inactive,inactive,inactive,inactive,7.25%,inactive,inactive,–,inactive,inactive,inactive
C=CCCCCCCCCC(=O)OCC,inactive,inactive,inactive,inactive,inactive,inactive,inactive,inactive,inactive,inactive,–,inactive,–,3.1%,inactive,inactive,–,inactive,inactive,inactive
CC(=O)c1ccccc1[N+](=O)[O-],inactive,inactive,inactive,inactive,inactive,inactive,inactive,inactive,inactive,inactive,inactive,inactive,inactive,21.1%,inactive,–,inactive,inactive,inactive,inactive
COc1ccccc1OCC1CNC(=O)O1 (stereo not drawn),inactive,inactive,inactive,inactive,inactive,inactive,inactive,inactive,inactive,–,inactive,inactive,inactive,8.57%,inactive,–,inactive,inactive,inactive,inactive
Clc1cc(Cl)c(Cl)nc1Cl,inactive,inactive,inactive,inactive,inactive,inactive,inactive,inactive,inactive,inactive,inactive,inactive,inactive,-11.7%,inactive,inactive,inactive,inactive,inactive,inactive
